# ELG1 genotoxic: inducers of genotoxicity in HEK293T ELG1-luciferase cells | HEK293T ELG1-luciferase reporter, luminescence, 16 h | Potency, µM (top dose mostly 46 µM), for the others: at the highest dose activity change, positive = activation, actives largely listed as activators | hit rate 1.3% among 330,000; further: % of control where 0% means no effect; nearly all actives have a fitted effect of over 60% in size
#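 HEK293T cells expressing luciferase-tagged ELG1 were exposed to compound or DMSO vehicle for 16 hr at 37 °C and 5% CO2. Luciferase activity was then measured with ONE-Glo after 30 min at room temperature.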
# Luc counter: blocks Kinase-Glo luciferase, a counter-screen artifact; hit rate 0.28% among 200,000; Kinase-Glo luciferase, ATP luminescence, 8 min; AID 1379; Potency, µM (top dose mostly 38.3 µM), without a hit: top-dose activity change, negative = inhibition, hits mostly inhibitors; further: on the % scale 0 is the no-effect control and ±100 the full control effect; nearly all actives have a fitted effect of over 60% in size
#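 Light output from Kinase-Glo luciferase with luciferin and 10 uM ATP in 50 mM imidazole pH 7.2, KCl, MgCl2, Tween 20, BSA; compound pin-delivered, 8-min ambient incubation, then luminescence read.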
# NPC1 prom act: NPC1 promoter activation. Huh7 NPC1 promoter luciferase reporter, 24 h. Potency, µM (highest dose often 9.22 µM), for inactives: at the highest dose activation, hits mostly activators. hit rate 2.4% among 320,000; further: % of control where 0% means no effect; nearly all actives have a fitted effect of over 60% in size
#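 NPC1 promoter–luciferase Huh7 cells; 24 h compound; luminescence.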
# Rab9 promoter act: activates the Rab9 promoter. Huh7 Rab9 promoter-luciferase reporter, luminescence, 24 h. Potency, µM (highest dose often 9.22 µM), for inactives: top-dose activation, negative = inhibition, actives largely listed as activators. hit rate 2.8% among 320,000; further: % of control where 0% means no effect; nearly all actives have a fitted effect of over 60% in size
#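 Huh7 reporter line, Rab9 promoter upstream of luciferase. Compound exposure 24 h at 37 °C in reduced-serum medium with 10% FBS. Read-out: luminescence.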
# FLuc modulator: firefly luciferase modulation, counter-screen for miR-21 project | P08659 | purified FLuc, Km substrates, luminescence inhibition | Potency, µM (highest dose often 57.5 µM), for inactives: at the highest dose activity change, negative = inhibition, usual class: inhibitors | hit rate 6.9% among 360,000;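 further: plate controls were vehicle for no effect and reference inhibitor for full effect; nearly all actives have a fitted effect of over 55% in size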
# Target sequence (P08659 whole entry, looked up): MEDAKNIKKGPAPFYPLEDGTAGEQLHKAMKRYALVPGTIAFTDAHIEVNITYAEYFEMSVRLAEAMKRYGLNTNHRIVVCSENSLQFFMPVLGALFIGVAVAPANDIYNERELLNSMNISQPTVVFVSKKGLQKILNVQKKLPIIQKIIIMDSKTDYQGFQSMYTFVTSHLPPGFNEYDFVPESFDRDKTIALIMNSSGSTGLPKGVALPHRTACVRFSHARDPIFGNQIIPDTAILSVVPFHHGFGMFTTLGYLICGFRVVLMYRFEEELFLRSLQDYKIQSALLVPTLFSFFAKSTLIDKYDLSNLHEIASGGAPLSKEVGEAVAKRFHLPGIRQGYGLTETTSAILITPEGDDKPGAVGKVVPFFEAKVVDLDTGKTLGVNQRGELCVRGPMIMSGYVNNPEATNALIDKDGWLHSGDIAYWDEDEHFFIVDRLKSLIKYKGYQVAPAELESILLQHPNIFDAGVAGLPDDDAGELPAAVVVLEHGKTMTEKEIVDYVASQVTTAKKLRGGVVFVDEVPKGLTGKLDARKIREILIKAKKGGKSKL
#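 Purified P. pyralis luciferase, 10 nM final, with Km-level 10 uM D-luciferin and 10 uM ATP in 50 mM Tris acetate pH 7.5, 10 mM Mg acetate, 0.01% Tween-20, 0.05% BSA; 6-point qHTS titration about 60 µM downward; luminescence read.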
# SMN2 splice enh: enhancers of SMN2 splice variant expression | Potency, µM (doses to about 46.1 µM), inactives show at the top dose activity change, positive = activation, hits mostly activators | HEK293 SMN2-luciferase splicing reporter, luminescence, 30-36 h | AID 1458 | hit rate 2.8% among 210,000; further: % of control where 0% means no effect; nearly all actives have a fitted effect of over 55% in size
#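 HEK293 cells carry an SMN2 minigene-luciferase reporter in which exon 7 inclusion puts luciferase in frame. Cells were seeded at 2000 cells/well, attached for 10-12 hours, then exposed to compounds for 30-36 hours at 37C before ONE-Glo luminescence.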
# * = called active by the depositor; u = inconclusive; x = no result shown; [ ] = remark or other dose. Shown are actives, neighbours in structure and some others; about 7.5% of the full set was active somewhere. The call rests on the fitted dose curve; in most records, active means well fitted curve in the direction sought with a large enough effect; inconclusive means small, poorly fitted or top-dose-only effect, or another doubt; inactive means no such curve, though single readings can be large; an effect the other way counts as inactive or inconclusive. Potency means the concentration at half of the fitted maximal effect.
SMILES,ELG1 genotoxic,Luc counter,NPC1 prom act,Rab9 promoter act,FLuc modulator,SMN2 splice enh
Cc1ccccc1OCC(=O)Nc1ccccc1C(=O)OCc1cc(=O)n2nc(C3CC3)sc2n1,x,x,x,x,2.5%,x
COc1ccc2nc(NC(=O)CSc3nnc(C)s3)sc2c1,20.6µM*,-0.3%,2.51µM*,u,u,26.2%
CCOC(=O)c1sc(SCC(=O)Nc2ccc(N(C)C)cc2)nc1N,13.0%,1.1%,-1.1%,-11.0%,6.01µM*,-6.8%
Cc1cc(C)c2c(N)c(C(=O)Nc3ccccc3C(F)(F)F)sc2n1,x,x,x,x,-15.3%,x
Cc1cc(C)nc(SC2=CS(=O)(=O)c3ccccc32)n1,-43.9%,-0.3%,-8.1%,-4.7%,-12.2%,u
CC(CCc1ccccc1)NC(=O)C(=O)c1c[nH]c2ccccc12 (stereo not drawn),-0.3%,x,-0.6%,-1.9%,u,x
c1ccc(-c2nnc(-c3ccccc3)o2)cc1,u,-21.7%,1.58µM*,1.41µM*,5.36µM*,12.6µM*
Cc1nnsc1-c1nc2ccccc2[nH]1,-0.1%,-3.7%,6.5%,0.0%,-7.6%,-14.5%
COc1ccc(C(=O)Nc2nnc(-c3ccco3)s2)cc1,u,-20.7%,0.447µM*,0.316µM*,0.477µM*,1.41µM*
O=C(CN1C(=O)CC(c2ccc(F)cc2)=Nc2ccccc21)NCc1ccccc1Cl,x,x,x,x,-6.2%,x
COc1ccc(CC(=O)Nc2ccc(/C(C)=N\NC(=O)c3ccc(Br)o3)cc2)cc1,3.4%,x,0.4%,1.1%,1.1%,x
CCc1ccc(CN(Cc2ccco2)c2cnc(S(C)(=O)=O)nc2C(=O)Nc2ccccc2Cl)cc1,x,x,x,x,-1.3%,x
O=C(Cn1nnc2ccccc21)Nc1ccc([N+](=O)[O-])cc1,1.9%,x,-2.4%,-0.6%,0.9%,x
Cc1ccc(NC(=O)Nc2c(C)n(C)n(-c3ccccc3)c2=O)c(Cl)c1,x,x,x,x,-3.5%,-4.5%
COc1cc2c(cc1NC(=O)c1ccccc1F)CCCC2,u,-1.5%,7.0%,u,10.7µM*,22.4µM*
O=C(O)c1ccc(Cl)c(S(=O)(=O)Nc2cccc(C(=O)Nc3cccc(C(F)(F)F)c3)c2)c1,1.3%,4.9%,-0.9%,0.6%,15.1µM*,-5.3%
Cc1ccccc1-c1noc(-c2ccccc2C(=O)O)n1,13.7%,x,19.4%,16.8%,19µM*,x
Cc1ccc(-c2nc3cc(C(C)C)ccc3o2)cc1NC(=O)c1cc([N+](=O)[O-])ccc1N1CCOCC1,x,x,x,x,1.35µM*,-45.7%
CCN(C(=O)COC(=O)c1cc(-c2ccc3cc(OC)ccc3c2)nc2ccccc12)C1CCS(=O)(=O)C1 (stereo not drawn),12.3%,-16.2%,0.891µM*,0.355µM*,0.849µM*,u
CCN1CCN(c2ccc(NC(=O)c3ccco3)cc2Cl)CC1,u,x,u,u,16.9µM*,x
CCOc1ccc(-n2c(SCC(=O)N3CCCCCC3)nc3c([nH]c4ccccc43)c2=O)cc1,x,x,x,x,1.2%,x
CC(/C=N/Nc1nc2ccccc2[nH]1)=C\c1ccccc1,0.82µM*,0.3%,0.501µM*,0.398µM*,0.675µM*,2.51µM*
CC(=O)NC12CC3CC(C1)CC(C(=O)N(C)Cc1cccc(Cl)c1Cl)(C3)C2,-0.1%,x,-11.8%,-18.1%,u,x
CCc1ccc(/C=C2\SC(=S)N(CCC(=O)Nc3cc(C)on3)C2=O)cc1,-1.7%,x,1.5%,-5.9%,16.9µM*,x
Cn1cc(/C=N/NC(=O)c2cc3cc(Br)ccc3o2)c2ccccc21,-0.8%,x,9.4%,5.2%,8.49µM*,x
SMILES,ELG1 genotoxic,Luc counter,NPC1 prom act,Rab9 promoter act,FLuc modulator,SMN2 splice enh
NC(=O)C1CCN(C(=O)c2ccc(NS(=O)(=O)c3ccc(Br)s3)cc2)CC1,-4.2%,x,-0.3%,0.2%,-4.2%,x
COc1ccc(/C(C)=N/NC(=O)c2nc(C)cc(C)n2)cc1,5.62µM*,-6.2%,u,u,23.9µM*,11.2µM*
O=C(NCc1ccco1)c1cc(=O)c2ccccc2o1,-4.4%,3.5%,-5.6%,-5.3%,-4.0%,1.7%
COc1ccc(C2=NOC(C(=O)N3CCCc4ccccc43)C2)cc1 (stereo not drawn),-1.2%,-5.4%,3.6%,7.8%,13.5µM*,-0.1%
Cc1nc2cc(NCc3ccc(Cl)cc3)ccc2n1C,2.59µM*,x,0.447µM*,0.447µM*,2.13µM*,x
O=C(O)c1cc([N+](=O)[O-])ccc1N1CCCCC1,0.4%,8.4%,-1.2%,0.9%,-1.5%,-1.1%
Cc1ccccc1N1CCN(C(=O)CCN2C(=O)c3ccccc3C2=O)CC1,5.1%,-6.8%,0.5%,16.8%,16.9µM*,4.3%
CCOc1ccccc1NC(=O)C1CCN(S(=O)(=O)c2c(C)noc2/C=C/c2ccc(C)cc2)CC1,x,x,x,x,-0.5%,x
CCCN(CCC)CCCNC(=O)c1ccc2c(Cl)c3c(nc2c1)CCC3,-1.4%,x,0.7%,0.1%,-5.5%,x
COc1ccc(/C=C/C(=O)Nc2ccc(-c3nnc4n3CCCCC4)cc2)c(OC)c1,-7.3%,-0.7%,4.5%,1.3%,26.9µM*,-11.8%
COc1cccc2c1C(=O)c1c(O)c3c(c(O)c1C2=O)C[C@@](O)(C(=O)CO)C[C@@H]3OC1C[C@@H](N)[C@H](O)[C@H](C)O1 (stereo partly drawn),x,-12.6%[39.9 µM],x,x,x,x
COc1cccc(C(=O)O/N=C2\CCS(=O)(=O)c3sccc32)c1,0.5%,-4.1%,-6.8%,6.0%,1.51µM*,2.1%
CCOc1cccc(C(=O)Nc2ccc(S(=O)(=O)Nc3cc(C)on3)cc2)c1,6.3%,x,0.8%,-1.2%,u,x
Cc1ccc(S(=O)(=O)N2[C@@H](c3ccc(C(C)C)cc3)C(C(=O)O)=C[C@H]2C(C)(C)C)cc1,0.0%,x,x,x,x,x
Cc1cc2cc(CN(CCN(C)C)C(=S)NCc3ccco3)c(=O)[nH]c2cc1C,-3.4%,0.0%,-5.0%,-2.8%,0.7%,-16.3%
CCOC(=O)c1c(C)[nH]c(C)c1S(=O)(=O)N1CCCC(C(=O)NCc2cccc(C)c2)C1 (stereo not drawn),x,x,x,x,-7.5%,x
Cc1ccc(C(=O)CSc2nnc(N)s2)c(C)c1,14.6µM*,-0.6%,3.16µM*,2.51µM*,16.9µM*,15.8µM*
Cc1ccc(Nc2c(-c3ccc(N4CCOCC4)cc3)nc3ncccn23)c(C)c1,-1.8%,-2.1%,-0.2%,-3.5%,19µM*,1.0%
COc1ccc(NC(=O)c2sc3nc(C)cc(C)c3c2N)cc1,u,x,1.58µM*,1.26µM*,3.79µM*,x
CC(C)OCCCNC(=O)C(Cc1ccccc1)NS(=O)(=O)c1ccc2c(c1)CCC(=O)N2 (stereo not drawn),-0.1%,x,-3.1%,-0.9%,6.7%,x
Cc1cccn2c(=O)cc(CSc3nnc(NC(=O)C(C)C)s3)nc12,x,x,x,x,-10.1%,x
COc1cc(C(=O)OCCCN(C)C)cc(OC)c1OC,-1.2%,x,-2.0%,-6.5%,3.1%,x
CC(C)(C)OC(=O)N1CCC(c2c(C(=O)N3CCN(C(=O)c4ccco4)CC3)cnn2-c2ccccc2)CC1,x,x,x,x,3.0%,x
N#C/C(=C\c1ccccc1C(=O)O)c1nc2ccccc2[nH]1,1.2%,x,-1.6%,-2.9%[1.84 µM],-15.7%,x
N/C(=N\OCc1ccc([N+](=O)[O-])cc1)c1ccccn1,0.082µM*,10µM*,u,u,0.379µM*,0.794µM*
CCOc1ccc(C(=O)COC(=O)c2nn(CC)c(=O)c3ccccc23)cc1,3.5%,x,-2.4%,-3.5%,x,x
